{"source": "PubChem BioAssay AID720526", "about": "(National Center for Advancing Translational Sciences (NCATS), 2013)", "note": "Inconclusive results are not listed. A number with no mark means an inactive call. Calls come from the whole dose curve; as a rule, active = well fitted activation curve with a large enough effect; inconclusive = small, poorly fitted or top-dose-only effect; inactive = no such curve, though single readings can be large or run the other way."}
{"assay": "qHTS Assay for NPC1 Promoter Activators: Hit Validation Using Renila Luciferase Read-Out for NPC1; note: % of control where 0% means no effect", "details": "Huh7 NPC1 promoter-luciferase reporter, luminescence, 24 h; series mostly up to 76.9 µM; activity change, positive = activation: at the top concentration", "source_text": "Niemann Pick Type C (NPC) is a rare neurodegenerative lipidosis that is characterized by lipid storage in the endosomal/lysosomal system. Treatment modalities for this devastating disease are currently non-existent due to the severe obstacles associated with accessing the central nervous system with proteins or genes. The majority of mutations causing NPC disease are missense mutations that are distributed throughout the length of the NPC1 protein, with the most prevalent being the I1061T allele. Although NPC1 mutant proteins may be functional, they are typically trapped in the ER due to misfolding. […] We have developed and optimized a cell based renilla luciferase reporter assay in 1536 well format for the identification of up-regulators of the mutant Rab9 promoter. This assay presents data on the validation of hits from the primary screen, which used a firefly luciferase read-out. NIH Chemical Genomics Center [NCGC] NIH Molecular Libraries Probe Production centers Network [MLPCN] MLPCN Grant: MH089375 Assay Submitter (PI): Yiannis A. Ioannou\nHuh7 cells stably expressing NPC promoter-luciferase will be seeded at 1,500 cells/well in 5 uL in 1,536-well white opaque plates with 23 nL/well of compound in DMSO solution. The assay plates will be incubated at 37 deg C for 24 hours, after which 3 uL/well BriteLite plus luciferase detection reagent mixture (Perkin Elmer) will be added. Luminescence signal will be measured in a ViewLux plate reader (Perkin Elmer) after a 10 minute incubation at the room temperature.", "units": {"activity change, positive = activation": "%"}}
{"smiles": "CN1CCc2cc3c(c4c2C1Cc1ccccc1-4)OCO3", "note": "(stereo unspecified)", "activity change, positive = activation": -61.6}
{"smiles": "COc1cccc(CCNCc2ccc(SC)cc2)c1", "activity change, positive = activation": -52.1}
{"smiles": "O=C1c2ccccc2C(=O)N1Cc1nc2ccccc2c(=O)n1-c1cccnc1", "activity change, positive = activation": -8.39}
{"smiles": "COc1ccc(C(CC(=O)N2CCC3(CC2)OCCO3)NS(=O)(=O)c2ccc(F)cc2)cc1", "note": "(stereo unspecified)", "activity change, positive = activation": 24.6}
{"smiles": "Cc1cccn2c(NCC3CCCO3)c(C(C)C)nc12", "note": "(stereo unspecified)", "activity change, positive = activation": 7.06}
{"smiles": "CCC(=NCc1cccnc1)c1c(O)n(-c2ccccc2)c(=O)[nH]c1=O", "activity change, positive = activation": -9.97}
